# In PubChem BioAssay (NCI):
# Compounds without any hit were thinned out: in the full panel of roughly 83,000, 20% have a hit.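 Growth was measured after 48 h exposure to one concentration of compound in 96-well plates. Values under 10 count as active.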 Values without a mark were called inactive. The source made the active and inactive calls.
# What was measured:
# Assay in all cases: NCI-60 one-dose screen, 48 h (100 = growth as untreated, 0 = no growth, -100 = all killed)
# Conditions in all cases: 10 µM unless noted
# [1] = tested on: SR leukemia
# [2] = tested on: RPMI-8226 leukemia
# [3] = tested on: OVCAR-8 ovarian
# [4] = tested on: OVCAR-4 ovarian
# [5] = tested on: SK-OV-3 ovarian
# [6] = tested on: IGROV1 ovarian
# [7] = tested on: OVCAR-3 ovarian
# [8] = tested on: HS 578T breast
# [9] = tested on: NCI/ADR-RES ovarian
# [10] = tested on: T-47D breast
# [11] = tested on: BT-549 breast
# [12] = tested on: MDA-MB-435 melanoma
# [13] = tested on: SW-620 colon
# [14] = tested on: MCF7 breast
# [15] = tested on: HCT-116 colon
# [16] = tested on: HCC-2998 colon
# [17] = tested on: KM12 colon
# [18] = tested on: OVCAR-5 ovarian
Compound,growth [1],growth [2],growth [3],growth [4],growth [5],growth [6],growth [7],growth [8],growth [9],growth [10],growth [11],growth [12],growth [13],growth [14],growth [15],growth [16],growth [17],growth [18]
OC(CCN1CCCCC1)(c1ccccc1)c1ccccc1,104%,100%,99%,99.8%,112%,106%,112%,107%,100%,103%,107%,98.9%,107%,97.9%,102%,99.1%,113%,–
C=CC(C)(C)n1cc(C2=C(O)C(=O)C(c3cn(C(C)(C)C=C)c4ccccc34)=C(O)C2=O)c2ccccc21,71.6%,104%,–,92.4%,94.3%,99.5%,107%,–,97.5%,85.9%,–,103%,105%,–,97.4%,–,99.9%,122%
CCCCCC/C=C\CCCCCCCCCc1cc(O)cc(OC)c1O,0.217% (active),-7.09% (active),-26.1% (active),-19.5% (active),6.17% (active),-45.4% (active),13.6%,44.9%,-5.84% (active),-61.8% (active),3.38% (active),13.3%,14.9%,6.81% (active),5.45% (active),35.7%,–,–
OCCOc1ccc(-c2cc(-c3ccccn3)nc(-c3ccccn3)c2)cc1,5.14% (active),2.3% (active),–,–,18.5%,-17.6% (active),-32.7% (active),–,-57% (active),17.4%,15.9%,22.5%,2.05% (active),1.69% (active),6.4% (active),–,8.52% (active),-36.4% (active)
Nc1ncnc2c1ncn2C1OC(CO)C2OC21 (stereo not drawn),112%,103%,98.7%,109%,105%,111%,106%,98.9%,110%,84.7%,110%,111%,99.5%,93.6%,108%,105%,109%,–
CCOC(=O)c1ccc(NC(C)=O)o1,79.3%,103%,91.3%,107%,92.1%,108%,113%,89.6%,97.5%,93.5%,104%,–,78.7%,96.9%,101%,115%,102%,–
CC(=O)Nc1ccc(C(=O)c2ccc(S(=O)(=O)Nc3ccccc3)cc2)cc1,105%,68.1%,84%,95.5%,104%,–,105%,127%,30.6%,99.2%,–,101%,–,–,75.4%,-97.1% (active),108%,–
O=C(OCc1ccccc1)n1nnc2ccccc21,107%,109%,105%,92.3%,112%,–,106%,107%,111%,106%,100%,101%,107%,97.3%,98.1%,103%,107%,–
CC(=O)OCC1OC(n2cnc3c(=S)nc(N)[nH]c32)C(OC(C)=O)C1OC(C)=O (stereo not drawn),12.9%,–,76.6%,82.5%,50.1%,96.6%,83.4%,77.3%,78.4%,54.4%,79.4%,99.3%,82.9%,60.7%,43.3%,–,86.3%,70%
CC(C)(C)[Si](C)(C)OCC1OC(n2cnc3c(N)ncnc32)CC1OS(C)(=O)=O (stereo not drawn),107%,103%,98.6%,108%,101%,114%,104%,89.8%,103%,97.8%,107%,112%,98.1%,–,102%,103%,95.7%,–
C=C(c1ccc(N(C)C)cc1)c1ccc(N(C)C)cc1,11.8%,7.06% (active),-5.66% (active),–,27.4%,–,-33% (active),–,-35.5% (active),26.9%,-5.95% (active),-67.6% (active),–,13.5%,5.45% (active),5.58% (active),26.5%,16%
NNC(=O)CCCCl,114%,114%,104%,106%,123%,106%,104%,112%,106%,100%,119%,108%,105%,98.4%,108%,102%,102%,–
COC1(OC)C2(Cl)C(Cl)=C(Cl)C1(Cl)C1COCC12 (stereo not drawn),89.9%,106%,93.9%,97.7%,96%,113%,110%,87.4%,110%,96.2%,105%,99%,85.8%,101%,91.5%,105%,111%,–
CCOC(=O)N[C@H]1CCc2cc(OC)c(OC)c(OC)c2-c2ccc(SC)c(=O)cc21,3.83% (active),–,20.8%,53.4%,28.7%,21.7%,-9.45% (active),9.15% (active),0.533% (active),47.7%,-9.25% (active),-17.1% (active),17.4%,13.5%,2.61% (active),12.2%,2.56% (active),23.3%
Cc1[nH]c(=S)[nH]c(=O)c1C,97.9%,115%,89.8%,–,106%,–,118%,123%,105%,115%,99.7%,105%,–,101%,110%,103%,108%,101%
CCCCCC(=O)OCCC1CCCCC1,88.9%,103%,104%,–,106%,–,95.3%,89.7%,103%,–,98.7%,100%,98.4%,107%,89.8%,99.1%,101%,105%
COC1C(=O)CCC2(CO2)C1(O)C1(C)OC1CCC(C)C (stereo not drawn),32.2%,77.4%,–,89.7%,101%,-5.17% (active),95.1%,90.5%,86.8%,81.2%,77.4%,63.8%,60.5%,69.1%,52.5%,76.4%,74%,87.2%
Nc1ccccc1SC1CC(=O)N(c2ccc(Cl)c(Cl)c2)C1=O (stereo not drawn),91.1%,–,79.4%,92.1%,90.5%,105%,113%,117%,95.7%,74.8%,124%,101%,98.8%,112%,87.4%,–,100%,104%
CC(c1ccccc1)N(C)C (stereo not drawn),67.3%,–,117%,77.3%,103%,152%,120%,153%,105%,112%,101%,119%,117%,99.5%,93.8%,113%,101%,92.8%
NCC(O)C(O)C(O)C(O)CO (stereo not drawn),96.6%,–,100%,103%,86.1%,101%,101%,97.1%,102%,84.1%,91.3%,100%,97.2%,97.1%,86.4%,99.1%,98.5%,107%

Compound,growth [1],growth [2],growth [3],growth [4],growth [5],growth [6],growth [7],growth [8],growth [9],growth [10],growth [11],growth [12],growth [13],growth [14],growth [15],growth [16],growth [17],growth [18]
Cc1ccc(C)c2c1CCC2=O,132%,–,104%,105%,121%,117%,96.7%,92.6%,101%,103%,97.6%,93.3%,93.5%,94.7%,93.1%,96.7%,100%,95.8%
COC1OC(CO)C(OC)C(O)C1O (stereo not drawn),93.8%,101%,105%,98.5%,105%,102%,112%,112%,93.5%,112%,104%,109%,93.6%,–,106%,107%,99.6%,–
COc1cc2c(c(OC)c1OC)-c1ccc(SC)c(=O)cc1[C@@H](NC1OC(CO)C(O)C(O)C1O)CC2 (stereo partly drawn),-22.4% (active),19.7%,–,68.3%,1.33% (active),14.8%,-15.5% (active),28.5%,7.19% (active),52.5%,14.9%,-39.6% (active),18.8%,13.9%,9.89% (active),-4.3% (active),-3.89% (active),28.1%
CC(=O)Nc1ccc(O)c(C)c1,94.6%,105%,100%,–,105%,–,107%,107%,102%,95.9%,112%,108%,106%,99.9%,99.1%,106%,106%,104%
C=COC(=O)C(C)(C)C,91.2%,–,107%,108%,107%,96.7%,107%,101%,101%,93.8%,89%,101%,98.4%,96%,109%,94.1%,–,106%
CSc1cnc2ccccc2n1,95.4%,–,95.5%,115%,97.2%,104%,107%,98.8%,103%,81%,94.6%,103%,93.9%,98.9%,99.2%,98.5%,101%,101%
C=C(C)[C@@H]1CC[C@]2(CO)CC[C@]3(C)[C@H](CC[C@@H]4[C@@]5(C)CC[C@H](O)C(C)(C)[C@@H]5CC[C@]43C)[C@@H]12,42.6%,41.2%,–,33.7%,41.3%,35.9%,64.5%,–,-43.6% (active),32.2%,–,77.9%,54.6%,42.9%,1.87% (active),–,49.1%,-21.9% (active)
CCCOCc1cn[nH]n1,99.2%,111%,102%,–,109%,113%,108%,114%,106%,105%,109%,105%,109%,103%,107%,104%,106%,–
COc1cc(OC)c2cc(C(=O)c3ccc(C#N)cc3)c(=O)oc2c1,89.8%,–,97.1%,96.3%,100%,104%,107%,82.1%,101%,88.2%,87.3%,94.6%,106%,97.1%,92.1%,107%,97.5%,89.9%
COc1ccc(-c2csc(NC(=O)Nc3nc(-c4ccc(OC)cc4)cs3)n2)cc1,60.2%,69.5%,70.3%,79%,116%,92.4%,81.9%,105%,79.2%,56.5%,79.9%,78.7%,98.1%,71.6%,64.2%,100%,64.6%,–
CC(C)N1CC(=O)N2CSCC2C1=O (stereo not drawn),114%,109%,106%,123%,116%,111%,104%,98.7%,109%,108%,110%,105%,–,98.7%,112%,102%,98%,–
CCOC(=N)CC(=O)Nc1cccc(C)c1Cl,105%,107%,99.4%,106%,97.7%,104%,104%,105%,97.7%,95%,103%,–,94.9%,89.5%,96.3%,102%,96.7%,–
CC(C)OCC(CCl)OC(=O)Nc1ccccc1 (stereo not drawn),117%,–,97.9%,101%,97.6%,105%,101%,114%,107%,100%,110%,107%,112%,96.9%,108%,95.6%,96.6%,104%
Cn1c(=O)c2nc3c(=O)n(C)c(=O)n(C)c3nc2n(C)c1=O,82.5%,–,108%,108%,97%,106%,107%,-27.8% (active),97%,91.1%,100%,112%,99.8%,93.8%,92.1%,–,109%,91.1%
COc1cc(C(=O)NC(=S)NCc2ccncc2)cc(OC)c1OC,74.2%,97.2%,103%,–,–,107%,105%,106%,98.2%,83.2%,102%,104%,110%,98.3%,97.3%,115%,–,107%
CSCC[C@@H]1C(=O)N(C)[C@H](C(C)(C)C)N1C(=O)c1ccccc1,124%,117%,100%,105%,113%,100%,103%,111%,104%,104%,107%,106%,102%,101%,101%,105%,101%,–
O=C(c1ccccc1)c1ccc(-c2ccc(O)cc2)cc1,177%,–,82.8%,45.6%,93.4%,25.9%,85.8%,104%,44.5%,50.6%,52.3%,9.71% (active),45.4%,–,59.4%,–,35.2%,108%
Cc1cc2nc(C)c(C)nc2cc1C,96.8%,–,94.2%,–,99.5%,97%,105%,108%,101%,99.5%,100%,–,111%,90.7%,112%,110%,108%,95.3%
CCN(C(C)=O)c1ccc([N+](=O)[O-])cc1,97%,–,99.2%,113%,109%,107%,107%,99.8%,102%,–,117%,116%,98.2%,98.1%,109%,97.8%,103%,111%
CCN(CC)CCN1CNC(=S)NC1,96.4%,–,112%,109%,108%,–,109%,105%,106%,94.5%,102%,109%,107%,98.4%,103%,109%,98.7%,107%
